# Screening data: PubChem, Pan Lab, Icahn School of Medicine at Mount Sinai
# ROC1-CUL1 inh: human ROC1-CUL1 E3 ligase inhibition. P62877+Q13616. 0.6% of 140,000 active. inhibition, % at 10 µM. in vitro K48 di-Ub FRET, acceptor:donor ratio, 45 min; in the data active means inhibition above about 25%
# Target sequence (P62877 whole entry, looked up): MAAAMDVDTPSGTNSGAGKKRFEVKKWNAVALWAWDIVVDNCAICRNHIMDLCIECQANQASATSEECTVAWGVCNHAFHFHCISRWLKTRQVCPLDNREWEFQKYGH
# Target sequence (Q13616 whole entry, looked up): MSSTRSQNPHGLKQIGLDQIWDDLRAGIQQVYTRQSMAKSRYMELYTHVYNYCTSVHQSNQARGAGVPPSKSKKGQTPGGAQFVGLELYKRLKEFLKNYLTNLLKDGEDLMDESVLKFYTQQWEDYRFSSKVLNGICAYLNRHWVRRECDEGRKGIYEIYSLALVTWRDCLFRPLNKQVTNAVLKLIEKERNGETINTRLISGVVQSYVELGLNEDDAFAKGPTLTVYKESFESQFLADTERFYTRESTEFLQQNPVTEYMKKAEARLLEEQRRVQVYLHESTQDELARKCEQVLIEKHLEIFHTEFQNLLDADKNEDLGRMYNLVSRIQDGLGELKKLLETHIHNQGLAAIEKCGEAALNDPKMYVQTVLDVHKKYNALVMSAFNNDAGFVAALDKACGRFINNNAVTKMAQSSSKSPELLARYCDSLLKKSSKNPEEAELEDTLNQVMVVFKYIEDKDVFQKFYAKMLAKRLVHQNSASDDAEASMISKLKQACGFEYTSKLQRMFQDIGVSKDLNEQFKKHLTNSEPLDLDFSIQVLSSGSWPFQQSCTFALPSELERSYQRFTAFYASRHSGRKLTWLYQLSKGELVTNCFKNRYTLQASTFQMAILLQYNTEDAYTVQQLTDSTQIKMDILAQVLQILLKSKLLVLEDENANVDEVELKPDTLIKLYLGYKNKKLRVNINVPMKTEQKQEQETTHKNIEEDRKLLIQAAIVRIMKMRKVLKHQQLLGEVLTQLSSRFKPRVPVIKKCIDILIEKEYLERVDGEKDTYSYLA
# Starred values were filed as active, the others as inactive. The entries come from a sample that favours hits as a whole.
SMILES,ROC1-CUL1 inh
O=C(c1cnc(-c2ccccn2)nc1)N1CCc2[nH]nc(C3CCC3)c2C1,-0.1
CCOC(=O)C1=C(C)N=c2s/c(=C/c3ccc(C(=O)O)cc3)c(=O)n2C1c1ccc(C(C)C)cc1 (stereo not given),89.9*
CCOc1c(/C=C2\C(=O)NN(c3ccc(Cl)c(Cl)c3)C2=O)cccc1OC,12.9
CCOC(=O)c1cc2ccccc2c(=O)s1,-1.3
O=C1OC2(CCCC2)OC(=O)C1=Cc1ccc(Nc2ccc(F)cc2)o1,6.8
c1ccc2oc(SCCCCCCSc3nc4ccccc4o3)nc2c1,-4.9
CCc1ccc(/C=C2\C(=O)NN(c3ccc(Cl)c(Cl)c3)C2=O)cc1,81.1*
COc1cc(NCCCCCN)c2ncccc2c1,26.1*
Clc1ccccc1-c1nnc2sc(-c3cccs3)nn12,-0.3
COc1cc(-c2noc(-c3cc4cc(F)ccc4oc3=O)n2)cc(OC)c1OC,1.8
COc1cc(C2CC(=O)Oc3c2c(=O)n(C)c2ccccc32)ccc1O (stereo not given),1.6
Cc1nc(-c2ccc(S(=O)(=O)NCc3ccccc3Cl)cc2)co1,-3.2
COc1ccc(CCN2CCC(CN(C)Cc3cnc(C)[nH]3)CC2)cc1,6.1
NN1C(=O)/C(=C\c2ccc(O)cc2)SC1=S,6.7
COc1ccccc1-c1nn2c(-c3ccncc3)nnc2s1,-2.3
Cc1nc(N2CCc3ccccc32)nc2c1C(=O)CC(C)(C)C2,0.5
Cc1ccc(C(=O)Nc2ccc(F)cc2)cc1S(=O)(=O)N1CCOCC1,-3.9
COc1ccc(CC(=O)Nc2nc3c(s2)CCCC3)cc1,2.1
CCOC(=O)C(C)N1C(=O)S/C(=C/c2c(OCc3ccccc3C#N)ccc3ccccc23)C1=O (stereo not given),2.7
Cc1ccc(C2C(C)C(N3CCC(C(=O)N4CCC(C(N)=O)CC4)CC3)NS2(=O)=O)cc1C (stereo not given),6.8
COc1cc(NC(=O)c2ccc(-c3nc(COc4ccccc4)c(C)o3)cc2)cc(OC)c1,-4.0
CCOC(=O)C1=C(C)N=c2s/c(=C\c3ccc(Cl)cc3)c(=O)n2C1c1ccc(C(C)C)cc1 (stereo not given),5.1
O=C1/C(=C\c2cnn(-c3ccccc3)c2)CCC/C1=C/c1cnn(-c2ccccc2)c1,1.9
Cc1ccc(Cn2c(C(=O)O)c(CNCCc3cccs3)c3ccc(C)cc32)cc1,4.3
COC(=O)c1ccc(/C=C/C(=O)c2ccc3c(c2)OCCO3)cc1,-1.1
SMILES,ROC1-CUL1 inh
CC(=O)Oc1ccccc1C(=O)Oc1ccccc1,-4.8
COc1ccccc1N1CCN(CCCN2CC(=O)N3CCCCC3C2=O)CC1 (stereo not given),3.1
CC(C(=O)O)N1C(=O)/C(=C\c2ccco2)SC1=S (stereo not given),52.7*
O=C1/C(=C/c2ccoc2)CCC/C1=C\c1ccoc1,97.0*
CCN1CCN(S(=O)(=O)Cc2ccccc2F)CC1,9.1
CCCCN(CCCC)CCCOC(=O)Nc1c(C)cccc1C,-4.9
CCCS(=O)(=O)c1c(S(=O)(=O)CCC)c2cc(-c3ccncc3)ccn2c1C(=O)c1ccc(C)cc1,-2.9
O=C1Oc2ccc3ccccc3c2C(=O)C1CC1C(=O)Oc2ccc3ccccc3c2C1=O (stereo not given),31.9*
Cc1nc(SCCc2ccccc2)c(C#N)c(C)c1C,1.6
O=C(Nc1ccc(N2CCCC2)c(Cl)c1)c1cccc2ccccc12,2.1
CC(=O)c1cccc(N2C(=O)C3C(C2=O)C2(c4ccccc4)C(=O)C3(c3ccccc3)C(c3ccccc3)=C2c2ccccc2)c1 (stereo not given),-3.9
COC(=O)c1ccccc1-c1ccc(/C=C2\C(=O)NN(c3ccc(Br)cc3)C2=O)o1,10.9
CCOc1cc(/C=C2\C(=O)NN(c3ccccc3)C2=O)ccc1OCc1ccccc1C,10.4
CC(=O)Nc1ccccc1C(C)C,-5.6
O=C(O)c1cccc(NCC(=O)c2ccccc2)c1,-6.4
Fc1cccc(C2Nc3cccc4cccc(c34)N2)c1,-5.2
CC(=O)N1CCc2cc(S(=O)(=O)NC(CC(C)C)C(=O)NCCc3cccc(C)c3)ccc21 (stereo not given),44.5*
C=CCn1c(SCC(=O)Nc2cccc(C(F)(F)F)c2)nc2sc3c(c2c1=O)CCC3,-5.2
CC(=O)N1CCN(S(=O)(=O)c2ccc(F)cc2)CC1,-2.7
CC(C)CN1C(=O)C(Cc2ccc(-c3cccc(C(=O)O)c3)o2)=NC1=S,28.2*
O=C1NN(c2cccc(Cl)c2)C(=O)/C1=C/c1ccc(O)cc1,10.6
O=C(CN1C(=O)c2cccc3cccc(c23)C1=O)N1CCN(Cc2ccc3c(c2)OCO3)CC1,3.7
CSc1nsc(SCSc2nnc(-c3ccccc3)o2)n1,-3.7
